Experimental data taken from the supplement of paper PMC10849652.
About 7,900 targets were measured; listed, in parts, are those with a hit and a random draw of the rest. About 0.6% of all pairs of compound and target were hits.

Compound: C#Cc1cccc(Nc2ncnc3cc(OCCOC)c(OCCOC)cc23)c1 [erlotinib]
Experiment: log2 fold change, soluble protein after heating vs DMSO (PISA); higher = thermal stabilisation; K562 cells, 10 uM, 30 min; active = over 0.2 and 3.5 SD of the protein, either way, in both replicates (recomputed)
Outline: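 K562 cells (2×10^6 cells/mL) were treated with 10 μM compound for 30 min, and aliquots were heated for 3 min over 48°C-58°C. Pooled aliquots were extracted in PBS with 0.5% NP-40 at 4°C, and the supernatant after 21,000xg for 90 min was measured by TMTpro 16plex LC-MS/MS with channel sums equalised. Reported thermal stability, relative to control samples and from duplicates, is a log2 fold change.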

Sequence of UniProt Q15111 (Q15111 whole entry, looked up): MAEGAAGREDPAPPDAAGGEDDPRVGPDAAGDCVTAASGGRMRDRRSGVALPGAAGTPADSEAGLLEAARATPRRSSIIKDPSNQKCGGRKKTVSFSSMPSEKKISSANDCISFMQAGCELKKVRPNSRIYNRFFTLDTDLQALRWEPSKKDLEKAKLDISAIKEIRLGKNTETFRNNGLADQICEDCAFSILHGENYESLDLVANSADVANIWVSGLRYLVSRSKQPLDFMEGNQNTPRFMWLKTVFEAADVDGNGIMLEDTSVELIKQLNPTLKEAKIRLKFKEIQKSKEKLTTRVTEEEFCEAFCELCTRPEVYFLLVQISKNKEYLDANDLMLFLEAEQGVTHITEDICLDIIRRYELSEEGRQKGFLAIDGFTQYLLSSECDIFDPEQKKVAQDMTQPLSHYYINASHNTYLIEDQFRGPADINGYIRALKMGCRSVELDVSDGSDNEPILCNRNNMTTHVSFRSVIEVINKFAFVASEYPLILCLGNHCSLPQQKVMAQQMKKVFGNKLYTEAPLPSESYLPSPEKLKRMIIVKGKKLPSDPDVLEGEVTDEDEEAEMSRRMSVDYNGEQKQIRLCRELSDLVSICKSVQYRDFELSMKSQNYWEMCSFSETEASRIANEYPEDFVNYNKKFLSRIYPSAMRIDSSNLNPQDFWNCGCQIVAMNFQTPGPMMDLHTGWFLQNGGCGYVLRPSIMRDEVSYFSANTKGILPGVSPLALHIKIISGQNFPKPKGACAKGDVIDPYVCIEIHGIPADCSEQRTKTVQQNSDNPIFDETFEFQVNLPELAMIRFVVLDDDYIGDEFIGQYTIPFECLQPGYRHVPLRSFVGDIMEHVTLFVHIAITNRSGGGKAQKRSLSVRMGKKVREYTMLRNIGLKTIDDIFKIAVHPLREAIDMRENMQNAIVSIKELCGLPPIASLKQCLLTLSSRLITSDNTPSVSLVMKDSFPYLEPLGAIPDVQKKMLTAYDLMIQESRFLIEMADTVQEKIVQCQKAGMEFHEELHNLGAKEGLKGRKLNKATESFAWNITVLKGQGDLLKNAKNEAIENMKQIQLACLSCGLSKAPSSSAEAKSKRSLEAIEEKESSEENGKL
Sequence of UniProt O95997 (O95997 whole entry, looked up): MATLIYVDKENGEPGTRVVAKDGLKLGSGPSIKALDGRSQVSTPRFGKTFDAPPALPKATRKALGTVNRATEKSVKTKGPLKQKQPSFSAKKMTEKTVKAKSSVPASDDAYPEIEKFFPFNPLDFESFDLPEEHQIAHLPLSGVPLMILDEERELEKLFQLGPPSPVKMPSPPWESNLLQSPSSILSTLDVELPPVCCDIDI
Sequence of UniProt Q8WUM4 (Q8WUM4 whole entry, looked up): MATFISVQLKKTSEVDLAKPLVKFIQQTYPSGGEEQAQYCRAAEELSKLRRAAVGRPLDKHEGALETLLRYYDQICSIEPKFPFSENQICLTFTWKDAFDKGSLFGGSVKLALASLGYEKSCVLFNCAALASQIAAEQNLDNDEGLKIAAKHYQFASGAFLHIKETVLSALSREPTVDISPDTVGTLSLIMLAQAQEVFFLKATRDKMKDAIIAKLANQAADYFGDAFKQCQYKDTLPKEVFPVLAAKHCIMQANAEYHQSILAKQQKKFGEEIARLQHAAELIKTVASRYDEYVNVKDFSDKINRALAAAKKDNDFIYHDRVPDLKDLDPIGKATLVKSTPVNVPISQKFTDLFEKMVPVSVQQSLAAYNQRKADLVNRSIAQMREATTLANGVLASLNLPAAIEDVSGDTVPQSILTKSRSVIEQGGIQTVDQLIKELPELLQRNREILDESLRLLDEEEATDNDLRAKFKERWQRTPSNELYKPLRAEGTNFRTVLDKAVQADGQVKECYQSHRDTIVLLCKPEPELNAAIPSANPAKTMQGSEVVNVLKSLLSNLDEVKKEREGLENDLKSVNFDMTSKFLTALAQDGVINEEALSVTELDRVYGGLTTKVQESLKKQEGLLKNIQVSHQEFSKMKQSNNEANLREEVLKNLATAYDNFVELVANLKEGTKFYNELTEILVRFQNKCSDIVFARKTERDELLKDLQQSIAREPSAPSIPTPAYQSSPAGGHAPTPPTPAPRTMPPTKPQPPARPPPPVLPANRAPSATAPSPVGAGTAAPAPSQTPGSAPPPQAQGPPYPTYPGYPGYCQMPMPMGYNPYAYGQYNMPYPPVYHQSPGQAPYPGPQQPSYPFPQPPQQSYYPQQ
Sequence of UniProt P42338 (P42338 whole entry, looked up): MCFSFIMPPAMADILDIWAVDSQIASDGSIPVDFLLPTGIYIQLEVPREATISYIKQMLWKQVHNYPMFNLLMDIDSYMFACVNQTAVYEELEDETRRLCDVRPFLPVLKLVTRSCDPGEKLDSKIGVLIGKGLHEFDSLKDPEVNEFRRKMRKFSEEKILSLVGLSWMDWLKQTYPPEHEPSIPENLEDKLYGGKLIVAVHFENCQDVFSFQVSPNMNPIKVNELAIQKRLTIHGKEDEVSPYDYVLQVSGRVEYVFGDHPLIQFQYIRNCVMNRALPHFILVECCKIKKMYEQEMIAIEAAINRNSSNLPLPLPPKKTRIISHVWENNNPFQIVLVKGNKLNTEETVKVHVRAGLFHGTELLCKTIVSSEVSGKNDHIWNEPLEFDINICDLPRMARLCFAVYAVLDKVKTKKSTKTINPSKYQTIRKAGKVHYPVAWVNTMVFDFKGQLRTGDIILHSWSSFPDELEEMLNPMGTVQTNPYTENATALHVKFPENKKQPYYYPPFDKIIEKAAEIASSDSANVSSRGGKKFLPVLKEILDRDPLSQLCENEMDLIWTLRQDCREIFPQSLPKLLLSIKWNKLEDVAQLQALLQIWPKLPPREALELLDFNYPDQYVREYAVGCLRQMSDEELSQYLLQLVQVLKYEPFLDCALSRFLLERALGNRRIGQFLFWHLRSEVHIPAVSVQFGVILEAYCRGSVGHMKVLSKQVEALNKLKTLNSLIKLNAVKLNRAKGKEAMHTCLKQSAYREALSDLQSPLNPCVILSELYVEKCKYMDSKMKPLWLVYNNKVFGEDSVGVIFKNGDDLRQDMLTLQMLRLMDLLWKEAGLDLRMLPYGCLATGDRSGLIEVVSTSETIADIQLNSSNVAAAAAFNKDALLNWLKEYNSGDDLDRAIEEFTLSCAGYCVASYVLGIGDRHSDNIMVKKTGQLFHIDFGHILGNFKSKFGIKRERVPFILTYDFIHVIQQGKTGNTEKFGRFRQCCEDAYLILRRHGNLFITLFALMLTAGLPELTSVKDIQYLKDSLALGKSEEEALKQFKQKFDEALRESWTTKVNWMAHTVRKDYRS
Sequence of UniProt O60925 (O60925 whole entry, looked up): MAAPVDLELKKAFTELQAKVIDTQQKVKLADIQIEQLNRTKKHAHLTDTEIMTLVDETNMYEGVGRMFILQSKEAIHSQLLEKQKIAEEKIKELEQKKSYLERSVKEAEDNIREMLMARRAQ
Sequence of UniProt Q8NAV1 (Q8NAV1 whole entry, looked up): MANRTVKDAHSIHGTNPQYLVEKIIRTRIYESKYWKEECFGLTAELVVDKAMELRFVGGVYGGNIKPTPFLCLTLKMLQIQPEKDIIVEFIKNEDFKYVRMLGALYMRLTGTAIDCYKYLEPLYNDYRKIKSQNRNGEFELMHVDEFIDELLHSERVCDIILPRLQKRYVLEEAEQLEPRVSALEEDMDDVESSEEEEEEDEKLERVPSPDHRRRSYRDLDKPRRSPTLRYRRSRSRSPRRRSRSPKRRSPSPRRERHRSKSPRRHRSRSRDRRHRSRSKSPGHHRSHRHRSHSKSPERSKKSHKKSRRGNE
Sequence of UniProt O96011 (O96011 whole entry, looked up, change not shown): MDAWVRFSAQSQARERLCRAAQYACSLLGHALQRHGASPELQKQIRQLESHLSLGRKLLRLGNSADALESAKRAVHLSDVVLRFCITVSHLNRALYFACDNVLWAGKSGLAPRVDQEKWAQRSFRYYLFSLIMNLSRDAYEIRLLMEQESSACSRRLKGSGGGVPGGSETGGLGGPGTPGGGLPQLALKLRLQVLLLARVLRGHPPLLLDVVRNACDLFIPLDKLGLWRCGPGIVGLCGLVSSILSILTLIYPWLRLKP
Sequence of UniProt O96013 (O96013 whole entry, looked up): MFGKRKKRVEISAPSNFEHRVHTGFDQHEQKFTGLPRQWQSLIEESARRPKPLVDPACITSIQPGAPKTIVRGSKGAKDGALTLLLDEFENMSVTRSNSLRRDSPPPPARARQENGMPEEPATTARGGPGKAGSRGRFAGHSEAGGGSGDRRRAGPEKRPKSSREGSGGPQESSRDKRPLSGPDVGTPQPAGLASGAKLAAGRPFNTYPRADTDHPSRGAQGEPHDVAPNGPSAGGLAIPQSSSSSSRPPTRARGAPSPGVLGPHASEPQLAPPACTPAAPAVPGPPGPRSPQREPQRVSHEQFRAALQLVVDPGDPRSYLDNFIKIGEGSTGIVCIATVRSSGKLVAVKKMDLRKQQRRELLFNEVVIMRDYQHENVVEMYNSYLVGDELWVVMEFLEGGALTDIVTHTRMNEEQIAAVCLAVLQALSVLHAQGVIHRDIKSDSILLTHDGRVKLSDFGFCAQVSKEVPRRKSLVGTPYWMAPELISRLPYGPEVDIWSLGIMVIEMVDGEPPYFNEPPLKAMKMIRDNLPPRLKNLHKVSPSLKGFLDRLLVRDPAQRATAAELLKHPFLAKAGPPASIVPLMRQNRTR
Sequence of UniProt Q15366 (Q15366 whole entry, looked up): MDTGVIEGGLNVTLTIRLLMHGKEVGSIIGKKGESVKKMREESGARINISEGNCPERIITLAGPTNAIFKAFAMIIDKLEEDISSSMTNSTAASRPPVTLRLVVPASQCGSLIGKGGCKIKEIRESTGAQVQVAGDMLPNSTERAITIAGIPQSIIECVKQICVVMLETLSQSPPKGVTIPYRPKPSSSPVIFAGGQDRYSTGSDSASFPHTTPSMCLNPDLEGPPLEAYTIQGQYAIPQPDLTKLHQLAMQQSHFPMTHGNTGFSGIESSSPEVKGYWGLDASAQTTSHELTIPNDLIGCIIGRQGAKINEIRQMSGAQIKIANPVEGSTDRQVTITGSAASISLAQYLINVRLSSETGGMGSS
Sequence of UniProt Q9Y2Y1 (Q9Y2Y1 whole entry, looked up): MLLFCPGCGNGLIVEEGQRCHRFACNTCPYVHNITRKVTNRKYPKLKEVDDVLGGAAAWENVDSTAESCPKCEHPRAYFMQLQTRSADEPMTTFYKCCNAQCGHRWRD

log2 fold change, inactive:
PTPA (UniProt Q15257) 0.022
PLSCR1 (UniProt O15162) -0.023
POLR2M (UniProt P0CAP2) -0.042
PEX11B (UniProt O96011) 0.016
PSMD1 (UniProt Q99460) -0.08
PLCB3 (UniProt Q01970) -0.004
PRKCD (UniProt Q05655) -0.01
PIR (UniProt O00625) -0.027
PFDN1 (UniProt O60925) -0.018
POLR3B (UniProt Q9NW08) -0.022
PPP2R5E (UniProt Q16537) 0.017
PRPF40A (UniProt O75400) 0.082
PC (UniProt P11498) -0.037
PCBP2 isoform 3 (UniProt Q15366) -0.01
PNN (UniProt Q9H307) 0.007
PTTG1 (UniProt O95997) -0.024
POLR2K (UniProt P53803) -0.081
PAK4 (UniProt O96013) 0.155
PRPF38A (UniProt Q8NAV1) -0.032
PRKACA (UniProt P17612) 0.013
POLR3K (UniProt Q9Y2Y1) -0.082
PRKAR1B (UniProt P31321) -0.027
PRPF3 (UniProt O43395) 0.06
PLCL1 (UniProt Q15111) 0.136
PI4K2A (UniProt Q9BTU6) -0.037
PELP1 (UniProt Q8IZL8) 0.082
PDE12 (UniProt Q6L8Q7) -0.023
PRKAA1 isoform 2 (UniProt Q13131) 0
PDE4A (UniProt P27815) 0.012
PDCD6IP (UniProt Q8WUM4) 0.162
PCBP1 (UniProt Q15365) -0.009
PRKAG1 isoform 3 (UniProt P54619) 0.025
PPP6R1 (UniProt Q9UPN7) -0.022
PIK3CB (UniProt P42338) 0.07
PIK3C3 (UniProt Q8NEB9) -0.005
PIP4K2A (UniProt P48426) 0.172
